# From the supplement of paper PMC6555819
# Experiments:
# Experiment in all cases: PBM binding z-score (relative to random genomic background probes); higher = stronger binding; sequences stand for … in GC…GCGATTGACAGCGTAGAATGAAGG
# [1] = tested on: RARb homodimer (NR concentration 270 nM)
# Procedure, shortened: (§1)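 Custom Agilent 4×180K protein-binding microarrays carried double-stranded probes, each with a 34-nt variable region. These regions held direct-repeat seeds, single-nucleotide variants, half-site ablations and random human genomic background sequences. Ligand-free nuclear receptor dimers were incubated on the arrays for 1 h, antibodies against each partner (one per run) detected binding, and scanned fluorescence was regression-normalized. Binding z-scores take the random background probes as reference.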
# [2] = tested on: RARg:RXRa (NR concentration 270 nM, RXRa partner concentration 90 nM)
# Procedure, shortened: as §1
# [3] = tested on: RARg homodimer (NR concentration 270 nM)
# Procedure, shortened: as §1
# [4] = tested on: RXRa DBDmut IVT, anti-RXR (DBD mutation: RXRa K156A/R161A, NR concentration 90 nM)
# Procedure, shortened: as §1
# [5] = tested on: RXRa homodimer (NR concentration 180 nM)
# Procedure, shortened: as §1
# [6] = tested on: THRa:RXRa (NR concentration 90 nM, RXRa partner concentration 90 nM)
# Procedure, shortened: as §1
# [7] = tested on: THRa homodimer (NR concentration 90 nM)
# Procedure, shortened: as §1
# [8] = tested on: VDR homodimer (NR concentration 270 nM)
# Procedure, shortened: as §1
Sequence,PBM binding z-score [1],PBM binding z-score [2],PBM binding z-score [3],PBM binding z-score [4],PBM binding z-score [5],PBM binding z-score [6],PBM binding z-score [7],PBM binding z-score [8]
AGAATGAGGTTACCAAAGATCGGGGAAACGCTTG,0.666,1.91,1.43,1.5,2.5,2.71,0.699,-0.00618
ATCTCTAGGCAACAAGTTCAGTGAAAGAGAGGAC,1.5,0.455,0.889,0.344,0.308,0.961,0.49,2.1
TGTGCTAGGTCAACGATGGTCAGCTAATCTGCTA,3.4,3.88,5.19,0.342,2.45,3,0.529,-0.186
TCTAGTAGATCAAGCAGGTTAAGAAAGCCTGAGT,-0.158,-0.256,-0.373,0.554,0.16,0.0974,-0.707,-0.397
CGTCCAAGGTCATAGGAGGTCAGTGACGACAGAT,5.23,6.83,7.27,4.28,7.54,5.3,3.25,4.76
AATTCAGGGTCATCGTAGGCCAGAGTACGCACAG,3.87,6.21,5.46,3.82,7.13,4.78,2.24,4.01
TAGAGTAGGTTAGTCGGGGCATTCAGCCAACATA,0.711,0.539,0.52,-0.0578,0.327,1.42,0.443,1.03
TAGCCTCGGTCATGGGCCAGTATACCACGCGAAC,1.72,1.72,2.42,-1.4,0.378,0.05,-0.217,-0.408
ACTAGCAGGCCAAGGGTCACGCAAGATTAGTCCG,4.29,5.29,4.8,0.355,5.96,3.38,0.69,1.24
ATATCTAGGTTAGCTGGGGTCATTCAGACTAGGC,3.96,4.04,3.18,1.88,5.32,5.07,3.53,5.14
CCAGACAGGTTAAAGGTAACTCAGTCTGGTACGC,1.09,2.24,1.28,0.388,3.23,1.37,-0.0486,0.276
CCAACTGGGGCATAAGGTTACCATAAGCCAGCCC,1.68,1.52,1.12,-0.33,1.24,1.97,1.29,0.0835
GCTAGTTGGTCAGTAATAGGTCACACACCGGTCG,3.86,3.12,2.58,0.228,2.43,2.06,0.841,0.317
TCTTGTAGATCAAAGGTTAAGTAAGCCGAAGCCT,1.76,2.18,1.14,0.911,3.27,1.92,-0.293,-0.446
GCGACTGGGGCATCAGGAGGTTACCATAACTTAA,1.59,2.07,0.983,0.162,0.852,1.66,-0.0939,0.186
TCTCGGCGGACACGAAGGTCAGAGCTTTCCAGAG,2.83,2.03,2.17,0.141,1.28,1.16,-0.151,0.187
CTGACTGGGGCAAGGTTACCATAACGCACAGCCA,1.54,1.43,1.43,0.0299,1.28,1.52,0.417,0.129
GCATATAGGTAAAACAAGGTGAAAGTCCGATTGT,0.61,0.353,0.33,0.273,0.55,4.2,0.967,0.035
GCTATTAGTTGAAAGGGCATCCGAATGATTCTCG,1.52,1.04,0.981,1.01,1.15,0.356,-0.145,0.425
CCTAGCAGGCCAATCTGGGACACTCAAGGCTTGA,-0.286,-0.31,0.0826,-0.25,-0.458,3.08,-0.247,-0.728
TCATATAGGTAAGCAGGTGAAAGTCCGTAAGTTA,0.479,0.2,-0.071,0.903,0.347,0.462,0.196,-0.0581
CGTCCAAGGTCAATGCCAGGTCAGTGAAAGCATT,4.92,7.69,6.75,3.86,5.27,4.71,3.6,3.03
ACTATTAGTTGAGACGCGGGCAACCGATAGGTTG,-0.0528,0.00918,0.268,0.153,-0.256,-0.0691,-0.769,0.135
CGAACTAGGTCACAACAGGACAGTGAAGGATGAT,3.02,4.09,4.79,1.63,2.91,4.09,1.16,0.27
GGAACGAAGGCAAAGTTGATAGCATCTGTCGACG,-0.905,-0.275,-0.151,-0.157,-0.084,-0.716,-1.21,-1.02
ACAGACAGGTGATTAAGGTAACTCAGGCTATCAT,0.49,0.29,0.554,0.282,0.366,2.77,1.93,0.0908

Sequence,PBM binding z-score [1],PBM binding z-score [2],PBM binding z-score [3],PBM binding z-score [4],PBM binding z-score [5],PBM binding z-score [6],PBM binding z-score [7],PBM binding z-score [8]
TCCTATAGGTAAACAGGTGAAAGTCCGTAAGTTA,0.829,0.269,0.132,1.06,0.667,0.77,0.418,0.275
CCTTACGGGTCACGAGGTTATAGCACGACGAGCG,4.07,6.25,5.47,1.53,6.87,3.69,1.09,2.03
TCTTGTCGATCAAGCAGGTTAAGAAAGCCTGAGT,0.296,-0.133,-0.273,0.138,0.0791,0.127,-0.374,-0.0959
CAGCCTAGGTAAGGGCCAGTATAGGAGGAACGTT,-0.166,-0.284,0.264,-1.12,-0.418,-0.373,-0.773,-0.434
ATATGTAGGTTACATCAGGGTCATTCAGGCTATG,3.47,4.16,2.29,1.46,4.28,4.05,2.29,3.17
TCGTATAGGTAATACAGGTGAAAGTCGGCATCTA,0.603,0.62,0.295,1.08,0.949,1.15,0.259,0.57
TATACAGGGTCAAAGGCCAGAGTCCGAATGTCGA,3.69,5.63,4.75,2.69,6.54,3.62,0.963,2.67
TTACCAAGGTGATCTGAGGTCGTTGATCCAACTC,1.63,0.881,0.757,0.903,1.37,4.77,2.67,2.96
AGAATGAGGTTATACGTGGATCAGGGAAGAAAGT,1.08,1.69,0.925,1.84,2.1,2.48,1.1,1.21
CCTGCTAGGTCAATGGTCAACTAAAGCAGCTCGC,3.11,3.77,4.5,1.64,2.55,2.41,0.723,0.324
CGTATTAGTTGACCATAAGGGCAACCGAAGCTCG,2.04,1.2,0.883,0.244,0.743,1.83,1.15,0.668
ATCGAAAGGTCGAAGGTGAATATACCCACCCGAA,2.61,4.63,3.68,1.35,5.69,2.52,0.227,0.834
GCTCGGAGGACAAGGTGAGAGCTTTGTCCGTAGA,0.56,0.159,0.805,-0.507,-0.256,1.5,0.465,-0.74
CCAGACAGGGGAAAGGTAACTCAGTCTGGTACGC,0.183,0.177,-0.0948,-0.138,0.529,0.146,0.0595,-0.41
CAAACTAGGTCCCAGAGGTCAAAGTCCGTGCGTA,4.35,5.07,4.38,2.04,5.62,3.67,1.58,3.87
CCTACCAGGCCAATCTGGGTCACTCAAGGCTTGA,2.5,1.37,1.64,-0.157,1.01,3.84,1.34,0.435
GATACAGGGTCAAGGCCATAGTACGCGTATTGAT,3.69,5.34,5.15,2.44,5.52,3.54,1.52,2.22
CAAACTAGGTCATGAAAGGTCAAAGTCGAATGAC,5.55,7.46,7.78,2.45,7.87,5.19,2.21,4.05
CGTCAAAGTTAAACTAAGGTAACGTAAAGCACGC,0.585,0.536,0.659,0.0253,0.521,4.04,1.78,0.399
CCGACTGGGGCAGAAAAGTTACCATACCATCCGG,-0.232,-0.197,0.109,-0.438,-0.0105,-0.43,-0.509,-0.39
AGTCAAAGTTCACTTGGTAACGTAAGATTCAGCT,3.71,4.88,5.66,4.24,3.44,1.6,-0.48,4.05
GCGTATAGGTAATACAAGGTGAAAGTCCGATTGT,0.95,0.423,0.499,0.141,0.647,4.35,1.03,0.00145
TCTTATAGATCAGCAGGTTAAGAAAGCTGGCCAA,-0.092,0.0544,-0.0955,0.704,0.376,0.0186,-0.656,-0.144
CCGACTGGGGCAAGGTTAGCATAACGCACAGCCA,0.752,0.574,0.814,-0.5,0.57,0.333,-0.266,-0.191
ACTAGCACGCCAAGTTTGGGTCACTCAAACAAAG,1.5,0.693,0.804,-0.276,0.756,2.02,0.988,-0.0889
GCTAGTTGGTCAGTAAAAGGTCTCACACCGGTCG,1.45,0.572,0.449,-0.133,0.172,0.0932,0.0808,-0.174
